Source: PubChem (National Center for Advancing Translational Sciences (NCATS))
Compounds with a hit are over-represented: about 2.4% of the library has one in this group of screens.
D2 PAM-1: positive allosteric modulators of human D2 dopamine receptor | potentiation, % at 10 µM | HEK293 T-REx D2, calcium flux, EC20 dopamine potentiation | P14416 | 340,000 compounds, 0.34% hits | AID 485347;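 active means potentiation over 3 SD above the plate norm, cut at about 30% in these data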; further: 0% is about no effect
Target sequence (P14416 whole entry, looked up): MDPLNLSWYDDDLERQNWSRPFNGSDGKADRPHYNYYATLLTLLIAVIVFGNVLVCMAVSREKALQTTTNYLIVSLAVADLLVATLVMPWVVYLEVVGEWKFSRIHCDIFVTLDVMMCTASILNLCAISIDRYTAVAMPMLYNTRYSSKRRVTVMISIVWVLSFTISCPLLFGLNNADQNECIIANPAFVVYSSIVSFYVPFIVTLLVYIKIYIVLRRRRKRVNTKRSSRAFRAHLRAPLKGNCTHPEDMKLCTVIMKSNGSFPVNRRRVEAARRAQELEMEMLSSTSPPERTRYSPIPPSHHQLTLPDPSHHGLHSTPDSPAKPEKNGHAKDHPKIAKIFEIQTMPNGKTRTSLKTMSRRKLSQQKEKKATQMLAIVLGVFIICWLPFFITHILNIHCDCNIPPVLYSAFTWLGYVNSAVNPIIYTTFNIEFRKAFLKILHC
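Potentiation of an EC20 dopamine calcium response measured kinetically over 180 s, after a preceding 180 s compound-only read flagging agonists. Cells: inducible Hek293 Trex D2 line, 4000/well, cultured overnight at 30 C before dye loading.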
D2 ag-1: D2 dopamine receptor (human) agonism; activation, % at 2 µM; AID 485358; HEK293 T-REx D2 cells, calcium flux agonist mode; 340,000 compounds, 0.53% hits;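 active means activation over 3 SD above normal in the single-dose calcium agonist read, cut at about 30% in these data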; further: 0% is about no effect
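Agonism scored from kinetic calcium signal (1 read/sec, 180 s) following compound pin transfer, after a 10 s baseline. Cells: HEK293 Trex line expressing inducible D2 receptor coupled to calcium, dye-loaded after overnight culture at 30 C.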
D2 PAM-2: potentiates the human D2 dopamine receptor allosterically; P14416; DiscoveRx D2 beta-arrestin cells, luminescence, 90 min; 100% = 57 uM dopamine signal; potentiation, % (test concentration not listed); 360,000 compounds, 0.23% hits; in the data active means potentiation above about 50%; inconclusive means mostly about 30% to 49%
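PathHunter beta-arrestin assay in DiscoveRx D2 cells. Compounds were added with an EC20 of dopamine (50 nM final) for 90 min at 37 deg C. Luminescence was read 1 h after detection reagent, with 57 uM dopamine as the EC100 control.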
D2 antagonist: D2 dopamine receptor (human) antagonism; AID 485344; HEK293 TREx D2 cells, calcium flux, dopamine EC80; inhibition, % at 10 µM; 340,000 compounds, 2% hits; P14416; in the data active means inhibition above about 30%; inactive means below that, where a call was filed; further: 0% is about no effect
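Antagonism is scored as inhibition of an EC80 dopamine-evoked calcium signal in a force-coupled, tetracycline-inducible HEK293 T-REx D2 line, with compound present 180 s before agonist.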
D2 ag-2: human D2 receptor agonism in beta-arrestin assay. P14416. DiscoveRx PathHunter D2 beta-arrestin, luminescence, 90 min; 100% = 57 uM dopamine signal. activation, % (no concentration beside the values). 360,000 compounds, 0.084% hits. AID 624465; in the data active means activation above about 40%; inconclusive means between about 15% and that limit
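Agonist mode: compounds alone added to overnight-plated D2 PathHunter cells for 90 min at 37 C, with 57 uM final dopamine (EC100) defining full response. Beta-arrestin recruitment detected by chemiluminescent reagent, read after 1 h at ambient temperature.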
* marks the source's active call; other numbers are inactive results; ? = inconclusive; . = no result given.

SMILES	D2 PAM-1	D2 ag-1	D2 PAM-2	D2 antagonist	D2 ag-2
Cc1nc(-c2ccccc2)sc1-c1n[nH]c(=S)n1C	40.5*	0.7	-16.7	-5.5	1.8
CN(CC(=O)Nc1cccc(C#N)c1)Cc1ccc(Cl)cc1	-11.4	-0.5	-30.8	68.3*	2.6
Cc1ccccc1N1CCN(CCC(=O)Nc2ccc(F)cc2)CC1	-20.2	0.6	-73.9	78.1*	1.5
COc1ccc(N(CC(=O)Nc2ccc3c(c2)OCO3)S(=O)(=O)c2ccc(C)cc2)cc1OC	-28.3	0.7	-12.5	54.3*	-0.7
Cc1cn2c(=O)cc(COC(=O)c3ccc(NC(=O)c4ccccc4C)cc3)nc2s1	6.6	1.3	.	.	.
C[C@H](N=C1NS(=O)(=O)c2ccccc21)C(=O)OCc1cc([N+](=O)[O-])cc2c1OCOC2	-23.9	2.1	-13.4	44.6*	0.4
CCc1cc2cc3c(cc2nc1SCC(=O)Nc1cc(C)on1)OCO3	-1.8	0.0	-7.9	31.9*	-1.1
Cc1c(/C=C(\C#N)C(=O)NCc2ccccc2)cc(C#N)n1C	-18.4	-0.4	-19.4	36.5*	-6.1
COC(=O)CC1=NN(c2ccccc2)C(=O)/C1=C\c1ccc(OC)cc1	2.1	3.4	-8.8	56.0*	-5.1
CCOC(=O)C1(CCOc2ccccc2)CCN(Cc2cccc(-n3cccn3)c2)CC1	-20.3	0.0	-19.5	-1.4	6.0
O=C(Nc1cccnc1)c1ccc(CN2CCc3ccccc3C2)cc1	-23.3	2.8	-36.5	65.8*	-0.8
O=C(NC(=S)N1CCN(C/C=C/c2ccccc2)CC1)c1c(F)cccc1F	-2.5	-0.2	-6.7	-12.0	-3.1
Cc1cccc(NC(=O)C(=O)NCC(c2cccnc2)N2CCc3ccccc3C2)c1C (configuration not stated)	7.7	-1.6	.	.	.
CSc1ccc(CN2CCCC(CNC(=O)c3ccc(F)cc3)C2)cc1 (configuration not stated)	-13.8	0.3	-18.0	40.7*	0.1
COc1ccc(COc2ccc(S(=O)(=O)N3CCCC3)cc2C(N)=O)cc1F	30.4*	1.3	-10.7	-13.8	-4.1
COCCn1c(SCc2nc3sc(C(=O)OC)c(C)c3c(=O)[nH]2)nc2ccccc21	-4.6	0.7	-18.6	30.6*	-1.8
COc1ccccc1CNC(=O)CCCn1c(=O)c2ccccc2n(Cc2ccc(F)cc2)c1=O	1.4	-0.2	.	.	.
Cc1ccc(C)c(N2CCN(C(=O)c3cc(S(=O)(=O)N4CCCC4)c[nH]3)CC2)c1	3.4	0.2	.	.	.
CCC(=O)NCCn1c(C)cc2ccccc21	9.4	1.3	-3.4	-13.9	-0.5
CCc1cccc(CC)c1NC(=O)CCS(=O)(=O)c1ccc(Br)cc1	4.1	-1.2	.	.	.
COc1ccc(C(=O)Cn2c(Cl)nc3c2c(=O)n(C)c(=O)n3C)cc1	12.8	-0.5	-9.3	5.1	-1.1
Clc1ccc(N=C2SCC3CCCCN23)cc1 (configuration not stated)	-17.7	-0.4	-3.5	5.5	-2.5
COc1ccccc1OCc1ccc(C(=O)N/N=C/c2ccco2)cc1	-17.9	0.0	-25.2	43.6*	-2.1
COc1ccc(-c2ccc(-c3nnc(Cc4ccc(OC)c(OC)c4)o3)cc2)cc1	-8.1	-0.5	-2.4	30.3*	-2.0
CCOc1ccc(/C=N/n2c(-c3ccccc3)n[nH]c2=S)cc1	-8.4	-1.8	-0.8	41.2*	?
SMILES	D2 PAM-1	D2 ag-1	D2 PAM-2	D2 antagonist	D2 ag-2
CC(=O)Nc1cccc(Oc2ncnc3scc(-c4ccc(C)cc4)c23)c1	-6.3	0.8	7.3	33.9*	5.4
COc1ccccc1/C=C/CN1CCCC(CCC(=O)NCc2ccc(F)c(F)c2)C1 (configuration not stated)	-20.2	-0.5	-11.4	33.0*	1.1
COc1ccc(NC(=O)CSc2nc3ccsc3c(=O)n2CCCCCC(=O)O)cc1	1.4	-0.2	-2.0	1.7	-0.7
CN(C)/C=N/c1ncc(C(=O)c2ccc(Cl)cc2Cl)s1	-0.2	0.8	-0.2	-11.8	-7.0
COc1ccccc1NCC(=O)n1nc(C)cc1C	.	.	9.8	.	2.7
CC1(C)CC(NCc2ccccc2)CCO1 (configuration not stated)	37.7*	1.1	-7.8	-12.7	-3.2
O=C1c2cccc3c(N4CCCCC4)ccc(c23)C(=O)N1c1ccc(O)cc1	-3.6	66.1*	-6.2	29.4	1.3
COc1ccc(NC(=O)CN(C)C(=O)c2oc3ccccc3c2C)cc1	-3.0	-1.0	-3.3	31.0*	-1.5
CCOc1ccccc1NC(=O)C1CCN(S(=O)(=O)c2cccc3nonc23)CC1	5.1	-0.7	.	.	.
Cc1ccccc1NCc1cccn1-c1nnc(N2CCC(C)CC2)s1	-11.8	-2.3	.	.	.
CCc1ccc2nc(N(CCN(CC)CC)C(=O)c3ccco3)sc2c1	-17.4	0.5	.	.	.
CN(C)CCn1cnc2c(c1=N)C(c1ccccc1)c1ccc3ccccc3c1O2 (configuration not stated)	8.2	-3.4	-16.2	61.8*	-2.7
COc1cc(C(C)=O)ccc1OCCN1CCC(Cc2ccccc2)CC1	-11.8	0.2	-20.2	-15.0	-6.0
CCN(CC(=O)NCc1ccc(Cl)cc1)C(=O)COc1cccc(Cl)c1	-9.0	0.7	-62.1	33.1*	-6.4
O=C(O)CCCC(=O)Nc1ccc(N2CCCC2)cc1	1.0	-0.1	69.2*	-2.7	5.1
O=C(Nc1ccon1)Nc1ccc(F)cc1F	-3.1	-0.1	-1.4	31.4*	-2.3
COc1ccccc1CNc1nc(-c2ccco2)nn1C(=O)c1cc(OC)c(OC)c(OC)c1	-7.6	0.5	.	.	.
CCOc1ccccc1CNC(=O)c1ccc(NC(=O)N2CC(C)Sc3ccccc32)cc1 (configuration not stated)	0.4	.	.	.	.
COc1ccc(CCNc2ncnc3c2c(-c2ccccc2)cn3-c2cccc(Cl)c2)cc1OC	8.8	-0.5	.	.	.
COC(=O)c1ccc(CN2C(=O)c3ccccc3C2=O)cc1	3.3	0.4	1.1	-10.5	0.5
Nc1cc(=O)nc(SCC(=O)N2CCN(c3ccccc3)CC2)n1-c1ccccc1	-1.6	12.7	-9.0	5.6	-0.2
CC(=O)Nc1ccc(OCC(O)CN2CCN(S(=O)(=O)c3ccc(NC(C)=O)cc3)CC2)cc1 (configuration not stated)	-5.6	-0.9	-3.0	12.0	-2.4
CC1(C)ON(C2CCCCC2)[C@H]2c3nc4ccccc4n3C[C@H]21	1.2	1.6	-0.1	39.0*	-0.2
COc1cc(/C=C2/SC(=Nc3ccc(O)cc3)NC2=O)cc(OC)c1O	-24.9	51.3*	5.1	2.8	8.5
